Inconclusive results are not listed. A number with no mark means an inactive call. Calls of active or inactive are those of the source. Calls come from the whole dose curve; as a rule, active = well fitted activation curve with a large enough effect in the signal ratio in the repeat runs (not every such curve was filed as active); inconclusive = weak or mixed curves, or effect the other way; inactive = flat fitted curve, though single readings scatter; the % refers to the signal ratio.
The molecules below were run against Estrogen receptor beta (Homo sapiens) (UniProt Q92731) (assay: qHTS assay to identify small molecule agonists of the estrogen receptor beta (ER-beta) signaling pathway (AID 1259377)). Conditions: ER-beta-UAS-bla HEK293T, beta-lactamase FRET ratio, 16 h; series mostly up to 42.5 µM.
Description: U.S. Tox21 Program National Center for Advancing Translational Sciences [NCATS] NIH Chemical Genomics Center [NCGC] U.S. Environmental Protection Agency [EPA] National Institutes of Environmental Health Sciences [NIEHS] National Toxicology Program [NTP] U.S. Food and Drug Administration [FDA] Tox21 Assay Overview: Estrogen receptor (ER), a nuclear hormone receptor, plays an important role in development, metabolic homeostasis and reproduction. Two subtypes of ER, ER-alpha and ER-beta, have similar expression patterns with some uniqueness in both types. Endocrine disrupting chemicals (EDCs) and their interactions with steroid hormone receptors like ER causes disruption of normal endocrine function. To identify the compounds that activate ER signaling, an ER beta-UAS-bla GripTite cell line (Life technologies, Madison, WI, USA) containing a beta-lactamase reporter gene under the control of an Upstream Activator Sequence (UAS) was used to screen Tox21 10K compound library.
Tox21 Assay Protocol Summary: ER-beta-UAS-bla HEK293T cells were dispensed at 2,000 cells/5 uL of assay medium containing 2% charcoal stripped FBS per well into black wall/clear-bottom 1536-well plates using a Multidrop Combi (ThermoFisher Scientific, Waltham, MA) dispenser. After the assay plates were incubated at a 37C and 5% CO2 for 6 hr, 23 nL of compounds dissolved in DMSO, positive controls or DMSO only was transferred to the assay plate by a Pintool station (Kalypsys, San Diego, CA). The plates were incubated at 37C and 5% CO2 for 16 hr. Then 1 uL of LiveBLAzerTM B/G FRET substrate was added using a BioRAPTR FRD (Flying Reagent Dispenser, Aurora Discovery, San Diego, CA). After the plates were incubated at room temperature for 2 hours, fluorescence intensity was measured by an Envision plate reader (PerkinElmer, Shelton, CT).
% is set by controls: 0 for no effect and ±100 for the full control effect.

Sequence of Estrogen receptor beta (Homo sapiens) (Q92731 whole entry, looked up): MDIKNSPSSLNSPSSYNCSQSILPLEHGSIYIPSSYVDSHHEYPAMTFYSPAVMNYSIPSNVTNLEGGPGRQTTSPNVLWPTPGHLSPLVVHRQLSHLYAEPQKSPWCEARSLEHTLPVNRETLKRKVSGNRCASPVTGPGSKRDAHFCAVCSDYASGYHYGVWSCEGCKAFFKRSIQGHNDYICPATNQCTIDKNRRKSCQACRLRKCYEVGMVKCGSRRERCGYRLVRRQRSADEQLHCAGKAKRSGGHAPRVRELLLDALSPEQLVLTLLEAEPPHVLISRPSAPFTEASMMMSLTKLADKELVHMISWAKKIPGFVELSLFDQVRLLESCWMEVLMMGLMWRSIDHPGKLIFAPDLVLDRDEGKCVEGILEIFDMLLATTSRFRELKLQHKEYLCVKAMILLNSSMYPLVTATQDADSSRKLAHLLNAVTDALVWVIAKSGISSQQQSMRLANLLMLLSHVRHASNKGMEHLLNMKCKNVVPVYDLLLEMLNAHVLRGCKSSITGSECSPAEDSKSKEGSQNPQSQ

| Compound | outcome | activation |
| --- | --- | --- |
| CCOC(=O)c1ccc(C)cc1 | inactive | – |
| CC(NC(CCc1ccccc1)C(=O)O)C(=O)N1C(=O)N(C)CC1C(=O)O (stereo not given) | inactive | – |
| CS(=O)(=O)O | inactive | – |
| Cc1cc2c(cc1S(N)(=O)=O)S(=O)(=O)CCC2 | inactive | – |
| CCCCCCOC(=O)CCCCC(=O)OCCCCCC | inactive | – |
| NC(=O)c1ccc(N)cc1 | inactive | – |
| CCOC(=O)Nc1ccc(NCc2ccc(F)cc2)nc1N | inactive | – |
| CC(C)CCCC(C)N (stereo not given) | inactive | – |
| CCS(=O)(=O)c1ccc(OC)c(C(=O)OC)c1 | inactive | – |
| NS(=O)(=O)c1cc(C(=O)NN2C[C@H]3[C@H]4CCC(C4)[C@H]3C2)ccc1Cl | inactive | – |
| NC(CSCC(=O)O)C(=O)O (stereo not given) | inactive | – |
| N=C(N)c1ccc(OCCCOc2ccc(C(=N)N)cc2)cc1 | inactive | – |
| CCCCOCCOCCOCCCC | inactive | – |
| CCCCCCCCCCCCCC=O | – | 5.64% [at 8.39 µM] |
| CC(=O)OCC(=O)[C@@]1(O)CCC2C3CCC4=CC(=O)CC[C@]4(C)C3[C@@H](O)C[C@@]21C (stereo not given in full) | inactive | – |
| CN1CC(=O)NC1=N | inactive | – |
| CC(C)OC(=O)c1ccccc1 | inactive | – |
| O=C1CC2CC1C1CCCC21 (stereo not given) | inactive | – |
| CCOC(=O)C(=O)OCC | inactive | – |
| ClC(Cl)(Br)Br | inactive | – |

| Compound | outcome | activation |
| --- | --- | --- |
| O=C1CCCC(=O)C1 | inactive | – |
| C=C[Si](OC(=C)C)(OC(=C)C)OC(=C)C | inactive | – |
| CC(=O)OCC(=O)[C@@]1(O)CC[C@H]2[C@@H]3CCC4=CC(=O)CC[C@]4(C)[C@H]3C(=O)C[C@@]21C | inactive | – |
| CC(C)(O)C(=O)c1ccccc1 | inactive | – |
| CC(=O)CC(C)C | inactive | – |
| Oc1ccc(C2CNCCc3c2cc(O)c(O)c3Cl)cc1 (stereo not given) | inactive | – |
| COC(C)(C)CCCC(C)CC=O (stereo not given) | inactive | – |
| CCO[Si](CCC1CCC2OC2C1)(OCC)OCC (stereo not given) | inactive | – |
| CC1(C)CO[C@@H](CC(=O)O)CN1 | inactive | – |
| O=c1[nH]c(=O)n([C@H]2C[C@H](O)[C@@H](CO)O2)cc1I | inactive | – |
| NCCCNCCSP(=O)(O)O | – | -1.24% [at 8.39 µM] |
| COc1ccc(CCN(C)CCCC(C#N)(c2cc(OC)c(OC)c(OC)c2)C(C)C)cc1OC (stereo not given) | inactive | – |
| CCCCOCCOCCOCc1cc2c(cc1CCC)OCO2 | inactive | – |
| CCOc1ccc(C(=O)OCCN(CC)CC)cc1 | inactive | – |
| CCCCCCCCCCCCCCCCC | inactive | – |
| CCN(Cc1ccncc1)C(=O)C(CO)c1ccccc1 (stereo not given) | inactive | – |
| O=C[C@H](O)[C@@H](O)[C@H](O)[C@H](O)CO | inactive | – |
| O=C(CCCN1CCN(c2ccccn2)CC1)c1ccc(F)cc1 | inactive | – |
| Nc1cc(=O)[nH]c(N)n1 | inactive | – |
| Nc1nc2c(ncn2COC(CO)CO)c(=O)[nH]1 | inactive | – |

From PubChem BioAssay (Tox21)
